# An excerpt weighted towards active compounds, which were near 19% of everything screened.
# KB-3-1 tox: kills parental KB-3-1 adenocarcinoma cells; actives 1.4% (n = 400,000); KB-3-1 viability, CellTiter-Glo ATP luminescence, 72 h; Potency, µM (titrated, usually from 46.1 µM), most hits filed as cytotoxic; AID 1347075; note: nearly all actives have a fitted effect of over 60% in size
#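 Multi-concentration cytotoxicity screen in KB-3-1 cells grown in DMEM lacking phenol red with 10% FBS. After 72 h at 37 °C with compound, ATP-dependent luminescence was recorded.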
# TDP1 cell CPT: DT40-hTDP1 cell growth loss with CPT; chicken DT40 Tdp1-/-;hTDP1 cells + 20 nM CPT, ATP luminescence, 48 h; Potency, µM (doses to about 46.2 µM), for inactives: top-dose activity change, negative = growth inhibition, hits mostly inhibitors; actives 12% (n = 420,000); AID 686979; note: nearly all actives have a fitted effect of over 55% in size
#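 Cell growth measured by CellTiter-Glo luminescence after a minimum 48 h, 37 C compound exposure with 20 nM CPT in Tdp1-knockout DT40 cells stably expressing hTDP1, seeded 400/well; qHTS titration format.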
# HT1080 IDH1KD tx: toxicity to HT-1080 IDH1 knockdown cells (counter line); HT-1080 IDH1 knockdown viability, ATP luminescence, 48 h; Potency, µM (highest dose often 46.1 µM), for inactives: at the highest dose activity, negative = toxicity, most hits filed as cytotoxic; AID 686971; actives 2% (n = 360,000);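 note: 0% = DMSO wells and -100% = cell-free medium wells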
#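 Using the IDH1-knockdown HT-1080 line run in the same batch and compound series as the NT line, viability after 48 h at 37 °C was determined by CellTiter-Glo luminescence and expressed as % activity.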
# TDP1 cell noCPT: qHTS for Inhibitors of human tyrosyl-DNA phosphodiesterase 1 (TDP1): qHTS in cells in absence of CPT; DT40 Tdp1-/- hTDP1 cells, no CPT, ATP luminescence, 48 h; Potency, µM (series often up to 46.2 µM), for the others: top-dose activity change, negative = growth inhibition, actives largely listed as inhibitors; actives 15% (n = 420,000); AID 686978, 2013; note: nearly all actives have a fitted effect of over 55% in size
#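 Readout: luminescence from CellTiter-Glo after 30 min in the dark at RT. Cells: DT40 Tdp1-/- with stable hTDP1, 400/well. Exposure: compounds alone, ≥48 hr, 37 °C.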
# KB-V1 cytotox: kills drug-selected multidrug resistant KB-V1 cells | Potency, µM (doses to about 46.1 µM), hits mostly cytotoxic | actives 3.4% (n = 400,000) | KB-V1 MDR cells viability, CellTiter-Glo, 72 h; note: nearly all actives have a fitted effect of over 60% in size
#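 Following 72 h at 37 degrees C with compound, KB-V1 cell viability was read by CellTiter-Glo luminescence, medium being phenol-red-free DMEM plus 10% FBS; concentration-response parameters came from normalized, curve-fitted qHTS data.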
# HT1080NT lethal: kills 2HG-producing HT-1080-NT fibrosarcoma cells; HT-1080-NT fibrosarcoma viability, CellTiter-Glo ATP luminescence, 48 h; Potency, µM (series often up to 46.1 µM), without a hit: top-dose activity, negative = less viability, actives largely listed as cytotoxic; actives 1.6% (n = 360,000); AID 686970;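 note: NT is the 2HG producing partner of a matched IDH1 knockdown line; 0% = DMSO-treated cells and -100% = media-only wells without cells; nearly all actives have a fitted effect of over 55% in size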
#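 HT-1080-NT fibrosarcoma cells (2HG-overproducing), 750 cells/well in RPMI with 5% FBS, dosed after 2 h and incubated 48 h at 37C. CellTiter-Glo luminescence normalized to DMSO and no-cell wells; concentration-response curves fitted and classed.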
# * hit, by the source's call; i = inactive; ? = inconclusive; . = no result shown; [ ] = remark or other dose. Calls come from the whole dose curve; as a rule, active = well fitted curve in the direction sought with a large enough effect; inconclusive = small, poorly fitted or top-dose-only effect, or another doubt; inactive = no such curve, though single readings can be large; an effect the other way counts as inactive or inconclusive. Unless noted, % is set by controls: 0 for no effect and ±100 for the full control effect; potency is the fitted concentration of half-maximal effect.
SMILES,KB-3-1 tox,TDP1 cell CPT,HT1080 IDH1KD tx,TDP1 cell noCPT,KB-V1 cytotox,HT1080NT lethal
CCC(C)NC(=O)C1CCC(CNS(=O)(=O)c2ccc3c(c2)CC(C)N3C(=O)C2CC2)CC1 (stereo unspecified),i,?,-6.0%,?,i,-3.5%
CS(=O)(=O)Nc1cccc(NC(=O)c2ccc(-c3ccc(F)c(F)c3)c3ccoc23)c1,i,?,0.0%,?,?,?
CCOc1ccc(-n2c(COc3ccc(C)cc3)nnc2SCC(N)=O)cc1,i,-14.1%,1.5%,-13.6%,i,-1.8%
C=CCC[C@H](Cc1ccc(F)cc1)C(=O)OC[C@@H](NC(=O)[C@@H](CC=C)CC(=O)N(CCO)Cc1ccccc1)C(C)(C)C,?,25.9µM*,?,?,?,?
COc1cccc(/C=N/NC(=O)CSc2nnc(C)n2-c2ccccc2)c1O,?,?,13µM*,?,i,?
Cc1ccc(Cn2c(C)c(CNCc3ccccc3F)c(C(=O)O)c2C)cc1,i,?,.,?,?,.
O=C(CCC(=O)N(CC(=O)NC1CCCC1)c1cccc(F)c1)Nc1nccs1,i,-5.3%,-11.4%,1.8%,i,2.5%
O=C(NNC(=O)C12CC3CC(CC(C3)C1)C2)[C@@H]1C[C@H]1c1ccccc1,i,0.2%,-4.1%,-10.4%,i,-10.6%
COc1ccc(-c2[nH]c(-c3ccc(Cl)cc3)nc2SCC(=O)NCC2CCCO2)cc1 (stereo unspecified),i,10.3µM*,.,7.31µM*,i,.
O=S(=O)(CCSc1nc2ccccc2o1)c1nc2ccccc2s1,i,4.11µM*,6.31µM*,3.66µM*,i,10µM*
COc1cc(C(=S)N2CCN(c3cccc(Cl)c3)CC2)ccc1O,8.2µM*,10.3µM*,16.4µM*,18.4µM*,?,?
Cc1ccc(CNC(=O)C2CC(c3ccccc3F)=NO2)cc1 (stereo unspecified),i,?,?,16.4µM*,i,?
CC(=O)Nc1cc(-c2ccc(C(=O)N3CCOCC3)cc2)cn2c(-c3ccccc3)cnc12,i,?,-17.9%,?,i,-19.9%
O=C(Nc1ccccc1Cl)C1CCN(c2nc3ccccc3[nH]2)CC1,i,-9.8%,.,-28.6%,i,.
O=C(N/N=C/c1c[nH]c2ccccc12)C1CC1c1ccccc1 (stereo unspecified),i,11.6µM*,-13.9%,20.6µM*,?,-14.4%
O=C(COc1ccccc1)Nc1ccc2nc(SCCOc3ccccc3)sc2c1,i,-23.0%,.,?,i,.
Nc1nc(N)nc(-c2ccc([N+](=O)[O-])o2)n1,i,?,-15.2%,23.1µM*,i,-6.0%
CC(=O)Nc1cncc(-c2cnn(CC(C)C)c2)n1,i,-20.1%,7.3%,-12.0%,i,11.9%
Cc1ncsc1C(=O)N1N=C2/C(=C/c3ccccc3)CCCC2C1c1ccccc1 (stereo unspecified),?,?,-16.0%,?,20.6µM*,0.0%
CCCc1nnc(NC(=O)CSc2nnc(-c3ccco3)n2C)s1,i,16.8%,4.5%,3.2%,i,0.6%
COc1ccc(NC(=O)Cn2cc(C(=O)c3ccc(C)c(C)c3)c(=O)c3cc(OC)ccc32)cc1,i,-5.7%,.,-1.0%,i,.
COc1ccc(-c2csc(NC(=O)c3cc(C)oc3C)n2)cc1OC,?,?,-21.8%,18.4µM*,?,-4.1%
CCCCOC(=O)c1ccc(NS(=O)(=O)c2c(C)nc3scc(C)n3c2=O)cc1,i,13µM*,.,23.1µM*,8.2µM*,.
CNC(=S)N(Cc1cccs1)Cc1cc2cc(OC)c(OC)cc2[nH]c1=O,i,?,0.3%,18.4µM*,i,-5.3%
CC(C)OC(=O)c1ccc(NC(=O)CSc2nc(-c3cccs3)cc(C(F)(F)F)n2)cc1,i,16.4µM*,.,29.1µM*,i,.
SMILES,KB-3-1 tox,TDP1 cell CPT,HT1080 IDH1KD tx,TDP1 cell noCPT,KB-V1 cytotox,HT1080NT lethal
CCc1noc(C)c1C(=O)OCC(=O)Nc1nc(-c2ccc(F)c(F)c2)cs1,i,?,2.1%,14.6µM*,2.91µM*,-12.6%
CC(=O)Nc1ccc(NC(=O)C2(C)Cc3c(-c4ccc(NC(C)=O)cc4)ccnc3O2)cc1 (stereo unspecified),i,1.0%,4.9%,2.3%,i,19.4%
O=C(N/N=C/c1c[nH]c2ccccc12)C1COc2ccccc2O1 (stereo unspecified),5.8µM*,10.3µM*,5.8µM*,13µM*,2.59µM*,3.66µM*
CC(C)(C)Cc1c(-c2ccc(Br)cc2)nc2ccc(Br)cn12,i,?,-23.7%,?,i,?
Cn1nc(-c2ccccc2)cc1NC(=O)c1ccc(Cl)cc1,i,-29.8%,3.1%,-17.7%,i,9.8%
CSc1nncc(=O)[nH]1,i,?,-2.0%,23.1µM*,i,0.6%
COC(=O)c1cccc(C23CC4(C2)[C@H](CN(Cc2cccnc2)[C@@H]4c2ccccc2)C3c2ccc(Cl)nc2)c1 (stereo partly specified),?,?,-18.3%,?,i,-20.4%
COC(=O)c1ccc(CNC(=O)C2CCC(=O)N(CCc3ccccc3)C2)cc1 (stereo unspecified),i,-14.1%,5.0%,20.0%,i,-1.0%
Cc1nn(C(C)C(=O)NC2CCCCC2)c(=O)c2c1sc1ccccc12 (stereo unspecified),i,?,.,?,i,.
FC(F)(F)c1cc(Sc2ccccc2)nc(-c2ccccn2)n1,i,?,?,14.6µM*,?,12.6µM*
COc1cc(CNCCCN2CCOCC2)ccc1OCC(=O)Nc1cccc(C(F)(F)F)c1,i,?,?,?,i,?
Cc1cc(C(=O)Cn2nnc3ccccc3c2=O)c(C)n1Cc1cccs1,?,29.1µM*,-29.2%,18.4µM*,i,-11.7%
Cn1c2ccc(F)cc2c2nnc(SCCN3CCCCC3)nc21,i,?,-2.6%,16.4µM*,i,0.2%
